In ChEMBL document CHEMBL4296182, “CO-ADD screening of NIH NCI Diversity Set V”:
For part of these data: Measured potencies and affinities stand elsewhere.

Legend:
Staphylococcus aureus = assay: Antibacterial activity against Staphylococcus aureus MRSA ATCC 43300 (CO-ADD:GP_020); MIC in CAMBH media using NBS plates, by Resazurin F(560/590); format: functional; details: Concentration 20 uM, ASSAY_TEST Inhibition of Bacterial Growth, detection method Resazurin, Fluorescence (ex560/em590), MEDIA CAMHB, plate type 384well, CORNING #3640, time 18 hr
Acinetobacter baumannii = assay: Antibacterial activity against Acinetobacter baumannii ATCC 19606 (CO-ADD:GN_034); MIC in CAMBH media using NBS plates, by Resazurin F(560/590); format: functional; details: Concentration 20 uM, ASSAY_TEST Inhibition of Bacterial Growth, detection method Resazurin, Fluorescence (ex560/em590), MEDIA CAMHB, plate type 384well, CORNING #3640, time 18 hr
Escherichia coli = assay: Antibacterial activity against Escherichia coli ATCC 25922 (CO-ADD:GN_001); MIC in CAMBH media using NBS plates, by Resazurin F(560/590); format: functional; details: Concentration 20 uM, ASSAY_TEST Inhibition of Bacterial Growth, detection method Resazurin, Fluorescence (ex560/em590), MEDIA CAMHB, plate type 384well, CORNING #3640, time 18 hr
Klebsiella pneumoniae = details: Concentration 20 uM; ASSAY_TEST Inhibition of Bacterial Growth; detection method Absorption (OD600); MEDIA CAMHB; plate type 384well; NBS; CORNING #3640; time 18 hr
Candida albicans = details: 20 µM
Cryptococcus neoformans = details: Concentration 20 uM; ASSAY_TEST Inhibition of Fungal Growth; detection method Resazurin; Absorption (OD600-OD570); plate type 384well; NBS; CORNING #3640

Structure (SMILES) | Inhibition (Staphylococcus aureus) | Inhibition (Acinetobacter baumannii) | Inhibition (Escherichia coli) | Inhibition (Klebsiella pneumoniae) | Inhibition (Candida albicans) | Inhibition (Cryptococcus neoformans)
COc1ccc(C(=S)N2CCN(c3ccccc3C)CC2)cc1 | 6.05% | -20.13% | 15.7% | 10.93% | 24.1% | -16.11%
CCOC(=O)CCC1(C(=O)OC)C(=O)CCCCC/C=C/1C(=O)OC (configuration not stated) | 9.69% | 9.62% | -17.88% | 8.19% | 7.46% | 18.91%
COc1ccc2[nH]c(-c3ccccc3)cc2c1 | 9.9% | 3.58% | 0.95% | 16.65% | 6.65% | -9.39%
C=C1CC2(OC1=O)c1ccccc1CCc1ccccc12 | -2.53% | -14.2% | 2.27% | 9.76% | 10.3% | -9.88%
Cc1ccc(S(=O)(=O)CCOC(=O)CNC(=O)OCc2ccccc2)cc1 | 0.28% | 8.19% | 0.72% | 12.65% | 2.97% | -8.5%
Oc1ccnc(Nc2ccc(Cl)cc2)n1 | 11.15% | -11.5% | 6.59% | -5.88% | 0.12% | -10.08%
O=C1c2ccccc2C(=O)N1c1nc[nH]n1 | 4.45% | -18.59% | 12.38% | 0.02% | -0.21% | -4.67%
COc1cc(/C=N/N=c2\[nH]c3c(=O)n(C)c(=O)n(C)c3[nH]2)ccc1O | 15.24% | -6.89% | 14.34% | -8.37% | 48.3% | 33.61%
Nc1cnc(Nc2ccc(Br)cc2)nc1N.O=S(=O)(O)O | 3.44% | 7.82% | -16.03% | 6.45% | 3.46% | 6.23%
C#C[C@]1(O)CC[C@H]2[C@@H]3CCC4=Cc5oncc5C[C@]4(C)[C@H]3CC[C@@]21C [DANAZOL] | -10.91% | 2.93% | 12.68% | 6.03% | 0.72% | -10.04%
Cc1ccc(C)c(N2CCN(c3ccncc3N)CC2)c1 | -5.41% | -5.32% | 7.02% | 8.69% | 3.75% | -6.74%
Cc1cc(NC(=O)Nc2cccc3ccccc23)no1 | -11.32% | -7.4% | 9.22% | -0.15% | 8.31% | -12.19%
O=C(NCc1ccco1)Nc1ccc([N+](=O)[O-])cc1 | 14.72% | 3.43% | 4.45% | 18.95% | 5.76% | -12.12%
Cn1c(=O)c2nc(CCCc3ccc([N+](=O)[O-])cc3)[nH]c2n(C)c1=O | 7.08% | -13.97% | 3.35% | 12.88% | 0.38% | -9.63%
O=C1C2CC3N1CCC31c3ccccc3-n3c1c2ccc3=O (configuration not stated) | 27.56% | -3.15% | 6.22% | 13.77% | 5.53% | -4.11%
CN(C(=O)c1ccncc1)c1ccccc1 | 38.14% | 13.73% | 16.42% | 7.45% | 4.18% | 6.4%
S=C(Nc1ccccc1)Nc1nccs1 | -6.83% | 13.46% | -3.08% | 13.95% | 19.1% | 1.13%
Cc1nc2ccccc2c(N)c1-c1cc(C)c2c(C)nc3ccccc3c2n1 | -4.42% | 8.74% | -14.9% | 5.08% | 2.89% | 18.77%
Sc1nc2ccccc2c2ccccc12 | -5.22% | -10.6% | 1.21% | 0.71% | 24.1% | 19.7%
O=C(CN1CCCC1)Nc1nc(-c2ccc(Cl)cc2)cs1 | -2.74% | 10.5% | -10.54% | 13.35% | 4.21% | -1.35%
Nc1nc(S)c2ncn(C3CCCC3)c2n1 | 16.34% | -8.37% | 6.43% | 18.77% | -3.88% | -14.08%
NCC(=O)Nc1ccc(Cl)cc1C(=O)c1ccc[nH]1 | -7.1% | -14.48% | 6.3% | 6.27% | 1.44% | -13.13%
